KDM4E inh – JMJD2E (human) inhibition; B2RXH2; JMJD2E catalytic domain, FDH-coupled NADH fluorescence (FDH is formaldehyde dehydrogenase); Potency, µM (top dose mostly 57.1 µM), for inactives: at the top dose activity change, negative = inhibition, hits mostly inhibitors; 230,000 compounds, 1.6% hits; AID 2147; active = well fitted inhibition curve with a large enough effect, not every such curve was filed as active; inconclusive = small, poorly fitted or top-dose-only effect, or another doubt; inactive = no such curve, though single readings can be large or run the other way;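 note: potency is the fitted concentration of half-maximal effect; 0% = wells with enzyme and -100% = buffer wells without enzyme; nearly all actives have a fitted effect of over 50% in size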
Target sequence (B2RXH2 1-337 limits assumed): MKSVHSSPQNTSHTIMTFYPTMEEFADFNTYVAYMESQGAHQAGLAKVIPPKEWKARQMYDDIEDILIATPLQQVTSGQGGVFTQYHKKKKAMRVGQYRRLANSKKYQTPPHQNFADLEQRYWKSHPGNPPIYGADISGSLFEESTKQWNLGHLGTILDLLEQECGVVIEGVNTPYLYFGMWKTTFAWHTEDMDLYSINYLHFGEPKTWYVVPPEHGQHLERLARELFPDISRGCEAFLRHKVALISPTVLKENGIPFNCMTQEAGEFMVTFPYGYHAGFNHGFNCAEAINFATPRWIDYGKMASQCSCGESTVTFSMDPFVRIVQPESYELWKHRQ
Tau fluor counter – counter-screen for tau fibril formation inhibitors; tau K18 P301L Alexa594 fluorescence, heparin fibrillization; Potency, µM (highest dose often 57.7 µM), for inactives: at the top dose activity change, negative = decrease; 280,000 compounds, 0.93% hits; note: potency is the fitted concentration of half-maximal effect; nearly all actives have a fitted effect of over 55% in size
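Human tau K18 P301L (15 uM unlabeled, 0.24 uM Alexa 594-labeled) in 100 mM sodium acetate pH 7 with 20 uM heparin, 6 hr at 37 C. ThT 30 uM added, 1 hr ambient; Alexa 594 FP and total fluorescence read at 555/632 nm.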
PNC assembly inh – perinucleolar compartment assembly inhibition; 140,000 compounds, 3.1% hits; PC3M PTB-GFP, PNC prevalence imaging, 16 h; stronger effect = lower value; activity change (PNC), negative = inhibition, % at 10 µM;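 active = readout at or below -70, meaning at least 70% loss of cells showing the perinucleolar compartment, a nuclear body marking cancer cells; inconclusive = readout between -30 and a set limit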;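 note: plate controls were DMSO wells for no effect and camptothecin positive control wells for full effect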
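Compounds are pinned in duplicate onto adhered PC3M cells stably expressing GFP-tagged PTB and incubated 16 h at 37 C. Cells are then fixed, nuclei stained with Hoechst, and PNC-positive cells counted.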
Tau ThT inhib – tau fibrillization inhibition (ThT binding) | P10636 | recombinant tau K18 P301L (four-repeat tau fragment), heparin-induced fibrillization, ThT fluorescence | Potency, µM (top dose mostly 57.4 µM), without a hit: at the highest dose activity, negative = inhibition, hits mostly inhibitors | 270,000 compounds, 2.1% hits | AID 1460; note: potency is the fitted concentration of half-maximal effect; nearly all actives have a fitted effect of over 55% in size
Target sequence (P10636 561-689 P618L limits assumed): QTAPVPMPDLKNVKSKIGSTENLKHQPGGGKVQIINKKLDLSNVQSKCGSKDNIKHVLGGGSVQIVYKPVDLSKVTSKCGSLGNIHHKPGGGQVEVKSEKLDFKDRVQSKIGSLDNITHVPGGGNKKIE
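Aggregation was driven by heparin (20 uM final) acting on recombinant tau […] bearing P301L in 100 mM sodium acetate pH 7; fibrils were detected with Thioflavin T.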
NPSR antag – antagonists of human neuropeptide S receptor cAMP signaling; CHO-NPSR cells, cAMP TR-FRET, antagonist mode; Potency, µM (series often up to 38.3 µM), for the others: at the highest dose activity change, negative = inhibition, actives largely listed as inhibitors; 220,000 compounds, 1% hits; AID 1461; note: potency is the fitted concentration of half-maximal effect; nearly all actives have a fitted effect of over 50% in size
Tau fibril FP – inhibitors of human tau fibril formation; Potency, µM (top dose mostly 57.7 µM), without a hit: top-dose activity, negative = inhibition, hits mostly inhibitors; K18 P301L tau heparin fibrillization, Alexa594 FP, 6 h; AID 1468; 280,000 compounds, 0.39% hits; note: potency is the fitted concentration of half-maximal effect; nearly all actives have a fitted effect of over 55% in size
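Human K18 P301L fragment (15 uM unlabeled plus 0.24 uM Alexa 594-labeled) in 100 mM sodium acetate pH 7 with compound, aggregation induced by 20 uM heparin for 6 hr at 37 C. ThT (30 uM) added for 1 hr, then Alexa 594 FP read.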
An asterisk follows results filed as active; ? = inconclusive; · = no result given; [ ] = another dose, or the depositor's remark. Sampled rows, rich in hits. Any-hit rate of the full collection: about 5.1%. Unless noted, calls come from the whole dose curve; as a rule, active = well fitted curve in the direction sought with a large enough effect; inconclusive = small, poorly fitted or top-dose-only effect, or another doubt; inactive = no such curve, though single readings can be large; an effect the other way counts as inactive or inconclusive. Unless noted, % is set by controls: 0 for no effect and ±100 for the full control effect.

SMILES | KDM4E inh | Tau fluor counter | PNC assembly inh | Tau ThT inhib | NPSR antag | Tau fibril FP
CN(C(=O)CSc1nc2ccccc2n1Cc1cccc(C(F)(F)F)c1)c1ccccc1 | · | -13% | · | ? | · | 6%
Cc1nn(-c2ccccc2)c(N)c1N=Nc1cccc(S(=O)(=O)N2CCOCC2)c1 | -17% | ? | · | ? | -42% | 6%
O=[N+]([O-])c1cc(F)c2cccnc2c1O | 87% | -21% | · | 7.9µM* | 35% | ?
O=C(Nc1ccc(Br)c2ccccc12)c1ccc2ccccc2c1O | ? | 18µM*[quencher] | · | 18µM* | ? | ?
CN(C)S(=O)(=O)c1ccc(C(=O)OCC(=O)Nc2ccccc2OC(F)F)cc1 | 4% | -12% | 27 | -11% | -5%[46.1 µM] | -2%
COc1ccc(Br)cc1CNC(=O)CCSCc1ccc(Cl)cc1 | · | ? | · | -14% | · | ?
CCn1c(Cc2ccccc2)nnc1SCC(=O)Nc1cc(C)on1 | 2% | 10% | -107* | 5% | 0%[46.1 µM] | 6%
O=C(Nc1sc2c(c1-c1nc3ccccc3[nH]1)CCCC2)C1CCCC1 | ? | ? | ? | ? | -19%[46.1 µM] | -2%
O=C(Nc1cccc(Oc2ccc3c(c2)C(=O)NC3=O)c1)c1ccco1 | 2% | ? | -92* | ? | -10%[46.1 µM] | ?
CN(C)c1ccc(/C=N/NC(=O)c2ccccc2)cc1 | -13% | -17% | · | ? | -20% | -9%
O=C1NN(c2ccc(F)cc2)C(=O)/C1=C\c1cnn(-c2ccccc2)c1 | 6% | 5% | · | 5% | 2% | -2%
CC(=O)Nc1nonc1-c1nc2ccccc2n1CC1CC1 | ? | 6% | -94* | 3% | -17%[46.1 µM] | 1%
Cc1c(Cl)cccc1NS(=O)(=O)c1ccc2[nH]cc(C(=O)NC3CCCC3)c(=O)c2c1 | · | ? | · | 11% | · | 14µM*
COC(=O)CN1C(=O)CSc2ccc(S(=O)(=O)Nc3cccc(C)c3C)cc21 | · | -17% | · | -5% | · | -4%
Cc1ccc(/C=C2/C(=O)c3ccc(C(=O)O)cc3C2=O)o1 | -23% | -20% | · | 5.6µM* | 12% | ?
Oc1ccccc1C(Nc1nccs1)c1ccc2cccnc2c1O (centres undefined) | ? | ? | · | 20µM* | -11% | -3%
COc1ccc(-n2c(C)cc(/C=N/Nc3nnc(C)n3N)c2C)cc1 | ? | -27% | 22 | 28µM* | 28% | ?
COc1ccccc1C(=O)Nc1cc2c(cc1N1CCCCC1)n(C)c(=O)n2C | · | -6% | · | ? | · | 13%
CC1=C(/C=C/C(C)=C/C=C/C(C)=C/C(=O)O)C(C)(C)CCC1O (centres undefined) | · | -4% | · | ? | · | -8%
O=C(Nc1ccc(CN2CCOCC2)cc1)c1cc2ccccc2o1 | -1% | -13% | ? | -10% | 0%[46.1 µM] | -2%
COc1ccc(NC(=O)COc2ccc(S(=O)(=O)NC3CCCCC3)cc2)cc1OC | · | -28% | · | -2% | · | 1%
Cn1cccc1/C=C(\C#N)C(N)=S | -1% | -9% | · | ? | 47% | 7%
CC(C)(O)c1cc(=O)sc2nc3ccccc3n12 | -4% | 0% | -100* | 0% | 14%[46.1 µM] | 3%
Cc1c(Cl)cccc1NC(=O)CSc1nc(=O)n(Cc2ccco2)c2c1CCC2 | · | -3% | · | -9% | · | -6%
NC(=O)c1cc2ccccc2o/c1=N\NC(=O)c1ccco1 | 3% | -1% | -119* | -12% | -34% | 13%
COc1ccccc1C1NC=C([N+](=O)[O-])C=C1[N+](=O)[O-] (centres undefined) | 4% | ? | 16 | 11µM* | -30% | ?
CCOC(=O)c1ccc(NS(=O)(=O)c2ccc3c(c2)CCN3C(=O)CC)cc1 | · | ? | · | -15% | · | -8%
